The values that follow come from PubChem BioAssay (NCI).

Several values for one entry are separate records, joined by “and”; a condition that tells them apart may be missing. Identical values can stand only once. Compounds without any hit were thinned out: in the full panel of roughly 83,000, 20% have a hit.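 The endpoint reported here, percent growth, reads 100 for growth as untreated, 0 for no net growth and -100 for all cells dead.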 Activity calls are given as the source filed them. How the source made its calls: active means growth percent below 10; inactive means the rest.

In the experiment the test system is MDA-MB-468 breast. The experiment can be described thus: NCI-60 one-dose screen, 48 h (100 = growth as untreated, 0 = no growth, -100 = all killed). The conditions noted are these: 10 µM unless noted.
Regarding `N#C/C(=C\c1ccc(-c2ccc(Cl)cc2)o1)c1ccc(Cl)cc1`, the growth was 82.2% (inactive).
With `NS(=O)(=O)c1ccc(-n2nc(C(=O)N/N=C\c3ccc(F)cc3)cc2-c2ccc(Cl)cc2)cc1`, the growth was 112% (inactive).
For the molecule `NC(=O)Nc1ccc2ncnc(Nc3ccc(Cl)cc3)c2c1`, the growth is -7.15% (active).
With `COc1ccc([N+](=O)[O-])c(S(=O)(=O)c2ccc(Cl)cc2)n1`, the growth is 52% (inactive).
For the molecule `CCOC(=O)c1c(NCC(=O)Nc2cccc([N+](=O)[O-])c2)sc(C(C)=O)c1C`, the growth is -22.5% (active).
With `N#CC1=C(N)Oc2c(ccc3ccccc23)C1c1cccs1` (stereo not given), the growth is 26.5% (inactive).
Take `COc1cc(/C=C/C(=O)c2cc(-c3ccc(C(F)(F)F)cc3)ccc2O)cc(OC)c1OC`: the growth was 57.9% (inactive).
As to `COC(=O)c1ccc2[nH]c(O)c(C(=Nc3ccc(N(C)C(=O)CN4CCN(C)CC4)cc3)c3ccc(CCO)cc3)c2c1`, the growth is 37.7% (inactive).
To `CC(C)=NNc1ncnc2c1ncn2C1OC(CO)C(O)C1O` (stereo not given) belongs 12.5% (inactive); to `CC(=O)C1=C(O)C=C2Oc3c(C(=O)/C=C/c4c(Cl)cccc4Cl)c(O)c(C)c(O)c3[C@]2(C)C1=O`, -39.7% (active); to `COc1ccc(-c2c(C)noc2-c2ccc(O)cc2O)cc1`, 77.8% (inactive).
With `Cc1ncc(C(=O)Nc2ccc(CN3CCN(C)CC3)c(C(F)(F)F)c2)cc1C#Cc1cnc(NC2CC2)c2ncccc12` the figure was 32% (inactive).
For the molecule `COc1cnc2c(c1)C(=O)c1c-2n(CCCN2CCN(C)CC2)c(=O)c2cc(Cl)ccc12`, the growth is 54.2% (inactive).
Take `COc1ccc(-c2n[nH]nc2-c2csc3ccccc23)cc1OC`: the growth was 21.1% (inactive).
Regarding `Cc1ccc(CSC2=C(Cl)CN(c3ccc(Cl)cc3)C2=O)cc1`, the growth was 83.4% (inactive).
In the case of `CC1(O)CCCCC1O` (stereo not given), the growth was 108% (inactive).
For the molecule `Cc1c([C@H](C(Cl)Cl)[C@H](O)[C@H]2C[C@H](C)C(=O)O2)ccc2c1C(=O)[C@H]1[C@H]2C[C@@H](Br)[C@@]23O[C@@H](CO[C@H]2O)CC13C` (stereo not given in full), the growth was 17.5% (inactive).
For the molecule `Cc1ccc(N=C2CSc3nnc(-c4csc5c4CCCC5)n3N2)cc1`, the growth was 17% (inactive).
In the case of `OCC1OC(O)C(O)C(O)C1O` (stereo not given), the growth was 121% (inactive).
To `COC(=O)C1=NNC(=S)N(c2cc(C)[nH]n2)C(=O)C1` belongs 108% (inactive).
With `CCCN1C(=O)/C(=c2\sc3n(c2=O)C2C(NN=3)N(CC)C(=O)N2CC)c2ccccc21` (stereo not given) the figure was 4.78% (active); with `COc1cccc(-c2[nH]c(=S)ncc2C(=O)c2ccccc2)c1`, 59.4% (inactive).
Consider `CCN1C(=O)N(c2ccccc2)C2Nn3c(s/c(=C4\C(=O)N(C(C)C)c5ccccc54)c3=O)=NC21` (stereo not given), for which the growth is 108% (inactive).
Turning to `C/C(=N/NC(=S)Nc1ccccc1)c1nc2ccc(Cl)cc2[nH]1`, the growth is -44.3% (active).
To `CC1=CC(=O)C=CC1=Nc1ccc(N(C)C)cc1` belongs 48.8% (inactive) and -87.8% (active); to `O=C(CCCSc1nc(-c2ccccc2)cc(-c2ccccc2)n1)NO`, -38% (active).
In the case of `N=S(=O)(NC(=O)c1ccc(Cl)cc1Cl)c1ccc(Br)s1` (stereo not given), the growth was 92.8% (inactive).
Consider `CCCCn1c2cc(OCc3cn(-c4ccc(Cl)cc4)nn3)ccc2c2ccnc(C)c21`, for which the growth is 22.3% (inactive).
With `CC(C)(C)OC(=O)N1CCN(c2ccc(N)cc2)C(=O)C1`, the growth was 111% (inactive).
Take `CC(=O)C1=C(C)NC(SCc2nnc(-c3ccc(C)cc3)o2)=NC1c1ccc(F)cc1` (stereo not given): the growth is 93.4% (inactive).
Consider `CC1=C2[C@@H](CC1)[C@]1(C)O[C@@](C(C)C)(C[C@H]1OC(=O)CO)[C@H]2OC(=O)C1CC1c1ccccc1` (stereo not given in full), for which the growth is 93.3% (inactive).
Consider `Nc1nc(-c2cccc([N+](=O)[O-])c2)c(N=Nc2ccc([N+](=O)[O-])cc2Cl)s1`, for which the growth is -10.7% (active).
In the case of `Oc1ccc(Cc2ccccc2)c2cccnc12`, the growth is -21.1% (active).
Take `CC(=O)OCC(=O)C1(O)C(C)CC2C3C=C(C)C4=Cc5c(cnn5-c5ccccc5)CC4(C)C3C(O)CC21C` (stereo not given): the growth was -10.9% (active).
Consider `N#Cc1c(-c2ccccc2)nc2c(c(-c3ccccc3)nn2-c2ccccc2)c1-c1ccc(N2CCCCC2)cc1`, for which the growth is 93.7% (inactive).
To `COc1ccc(-c2cn3c(-c4ccc(OC)cc4)cnc3c(Oc3ccc4c(C)cc(=O)oc4c3)n2)cc1` belongs 43.9% (inactive).
With `COc1ccc(/C=C2/SC(=Nc3c(C)nn(-c4ccccc4)c3N)NC2=O)cc1` the figure was 7.17% (active); with `Cc1cc(C=O)c(C)c2c1[nH]c1ccccc12`, 68.1% (inactive).
On to `CC(C)CCc1nc2ccc(NCc3ccc(OCCN4CCC(C)CC4)cc3)cc2[nH]1`, for which the growth was 65.6% (inactive).
Regarding `O=[N+]([O-])c1cccc(SSc2cccc([N+](=O)[O-])c2)c1`, the growth is 109% (inactive).
